Screening results as filed in PubChem BioAssay.
HSD17B inh: qHTS Assay for Inhibitors of HSD17B4, hydroxysteroid (17-beta) dehydrogenase 4 | actives 7.6% (n = 75,000) | Potency, µM (titrated, usually from 57.1 µM), usual class: inhibitors | recombinant HSD17B10, NADH fluorescence kinetic;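 note: the protocol describes HADH2 (HSD17B10) and not the HSD17B4 of the title; nearly all actives have a fitted effect of over 70% in size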
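20 nM HADH2, pH 9.0 Tris/Tween; cpd preinc 15 min RT; start w/ 1 mM NAD+ + 90 uM b-hydroxybutyryl-CoA; kinetic fluor ex360/em450 q30s x 4 min; delta last-first.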
PK Bst: Pyruvate Kinase | Potency, µM | purified pyruvate kinase, luminescence ATP production; ribose 5-phosphate activator present at AC10 | actives 1.2% (n = 51,000); in the data active = potency below about 11 µM; inconclusive = mostly about 12 µM to 25 µM;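 the screen sought inhibitors and activators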
A350 fluor: qHTS Assay for Spectroscopic Profiling in A350 Spectral Region; Compound autofluorescence, 340/450 nm, Alexa 350 dye-equivalents; stronger effect = higher value; max dye-equivalent concentration, M; actives 11% (n = 59,000); in the data active = max dye-equivalent concentration above about 10 nM; inconclusive = mostly about 1.1 nM to 9.6 nM
HADH2 inh: qHTS Assay for Inhibitors of HADH2 (Hydroxyacyl-Coenzyme A Dehydrogenase, Type II); recombinant HADH2, NADH fluorescence, beta-hydroxybutyryl-CoA; Potency, µM (top dose mostly 57.1 µM), actives largely listed as inhibitors; actives 3.4% (n = 73,000); AID 886, 2007; note: nearly all actives have a fitted effect of over 60% in size
Target sequence (Q99714 whole entry, looked up, one chain of several): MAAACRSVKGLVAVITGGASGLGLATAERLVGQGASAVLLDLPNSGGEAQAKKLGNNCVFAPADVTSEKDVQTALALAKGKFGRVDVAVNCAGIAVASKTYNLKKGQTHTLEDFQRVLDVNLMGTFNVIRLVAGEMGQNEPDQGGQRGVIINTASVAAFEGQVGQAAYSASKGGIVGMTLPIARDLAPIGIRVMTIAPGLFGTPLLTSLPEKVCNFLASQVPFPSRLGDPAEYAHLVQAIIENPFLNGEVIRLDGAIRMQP
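E. coli-expressed His-tagged HADH2 tested at 20 nM in alkaline Tris buffer (pH 9.0); oxidation of 90 uM beta-hydroxybutyryl-CoA with 1 mM NAD+ tracked fluorimetrically for 4 min.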
4MU fluor: qHTS Assay for Spectroscopic Profiling in 4-MU Spectral Region; compound autofluorescence, 340/450 nm, 4-MU equivalents; stronger effect = higher value; actives 11% (n = 59,000); max dye-equivalent concentration, M; in the data active = max dye-equivalent concentration above about 10 nM; inconclusive = mostly about 1.1 nM to 9.6 nM
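Compounds in 100 mM Tris, pH 8.0, sat 15 min at room temperature before fluorescence was read at 340 nm excitation/450 nm emission; a per-plate six-point 4-MU standard curve converted signals to dye-equivalent concentration at each compound concentration.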
AID923: qHTS Assay for Allosteric/Competitive Inhibitors of Caspase-1: Spectroscopic Profiling in AFC Spectral Region. compound fluorescence, AFC spectral region (405/520 nm). Potency, µM (highest dose often 57.5 µM), usual class: activators. actives 1.1% (n = 75,000)
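Baseline compound fluorescence (AFC region, 405 nm ex/520 nm em) taken from the intercept of kinetic reads with 50 nM caspase-1 and 5 uM Ac-WEHD-AFC; normalized to an on-plate AFC standard curve; compounds titrated up to 57 uM.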
Of the large screens only hits and unclear results are named; the others gave an inactive call. Only some compounds are listed: those with a hit (about 13% of all), similar ones and a draw of the others. Unless noted, calls come from the whole dose curve; as a rule, active = well fitted curve in the direction sought with a large enough effect; inconclusive = small, poorly fitted or top-dose-only effect, or another doubt; inactive = no such curve, though single readings can be large; an effect the other way counts as inactive or inconclusive.

Cc1ccc(-c2nc(C#N)c(NCCN3CCCCC3)o2)cc1	HSD17B inh 32µM, HADH2 inh 32µM (no result: PK Bst, A350 fluor, 4MU fluor)
COc1ccc(-c2nc(C#N)c(NCCCN3CCOCC3)o2)cc1	HSD17B inh 32µM (no result: PK Bst, A350 fluor, 4MU fluor)
C=CCn1c(O)c(C(CC)=NCc2cccnc2)c(=O)[nH]c1=O	A350 fluor 3.5e-08M, 4MU fluor 3e-08M
O=C(COc1ccccc1)N1CCN(C(=O)Cc2ccccc2)CC1	none (no result: PK Bst, A350 fluor, 4MU fluor)
CN(C)C1CCN(C(=O)c2ccc(-n3c(=O)c(=O)[nH]c4ccccc43)cc2)C1 (centres undefined)	none (no result: PK Bst, A350 fluor, 4MU fluor)
COC(=O)c1cc(=O)nc2sc(-c3cccs3)nn12	HSD17B inh 25µM, A350 fluor 5.9e-08M, HADH2 inh inconclusive, 4MU fluor 5.6e-08M
COc1ccc(C(=O)CN2C(=O)NC3(CCCc4ccccc43)C2=O)cc1OC (centres undefined)	PK Bst inconclusive
N#Cc1nc(-c2ccccc2F)oc1NCCN1CCOCC1	HSD17B inh 32µM, HADH2 inh 32µM (no result: PK Bst, A350 fluor, 4MU fluor)
CCOC(=O)c1[nH]c2ccc(OC)cc2c1NC(=O)CN1CCSCC1	HSD17B inh 32µM, A350 fluor 4.5e-08M, HADH2 inh 25µM, 4MU fluor 1.3e-07M
CC(=O)/C(=C\c1ccccc1)CC(=O)O	none (no result: PK Bst, A350 fluor, HADH2 inh, 4MU fluor)
N#Cc1nc(COc2ccc(-c3ccccc3)cc2)oc1NCCCN1CCOCC1	none (no result: PK Bst)
CCOc1c2c(nc3ccc(Cl)cc13)CCC2	none
N#Cc1nc(-c2cccs2)oc1NCCCN1CCOCC1	HSD17B inh 32µM, A350 fluor 4.1e-06M, HADH2 inh 25µM, 4MU fluor 3.2e-06M
CCOC(=O)c1[nH]c2ccc(OC)cc2c1NC(C)=O	HSD17B inh 25µM, A350 fluor 5.7e-08M, HADH2 inh inconclusive, 4MU fluor 5.9e-08M
COc1ccc(C(c2c(O)ccc3ccccc23)N2CCOCC2)c(OC)c1 (centres undefined)	HSD17B inh 25µM, A350 fluor inconclusive, HADH2 inh inconclusive, 4MU fluor inconclusive
CO[C@H]1COC(=O)C/C=C\[C@@H](C)[C@H](OC)COC(=O)[C@H]2CCCN2C(=O)C/C=C\[C@@H]1C	none (no result: PK Bst, A350 fluor, 4MU fluor)
CC(C)CCCC(C)C1CCC2C3CC[C@H]4CC(=O)CC[C@@]4(C)C3CC[C@@]12C (some centres undefined)	none (no result: PK Bst, A350 fluor, HADH2 inh, 4MU fluor)
CCOC(=O)c1cc2cc(OC)ccc2[nH]1	A350 fluor 2e-08M, 4MU fluor 1.6e-08M (no result: HSD17B inh, HADH2 inh, AID923)
N#Cc1nc(COc2ccccc2)oc1NCCN1CCOCC1	none
Cc1cc(=O)c2c(O)cc(O)c(C)c2o1	none (no result: PK Bst, A350 fluor, HADH2 inh, 4MU fluor)
Cc1ccc(S(=O)(=O)N[C@H]2COC(=O)[C@@H](Cc3ccccc3)NC(=O)[C@@H](C)COC(=O)C/C=C\[C@@H]2C)cc1	none (no result: PK Bst, A350 fluor, 4MU fluor)
N#Cc1nc(-c2ccc(F)cc2)oc1NCCN1CCOCC1	HSD17B inh 13µM, HADH2 inh 32µM (no result: PK Bst, A350 fluor, 4MU fluor)
CN(C)CCCc1c2ccccc2nc2ccc(Cl)cc12	A350 fluor 7.2e-07M, 4MU fluor 6.7e-07M (no result: PK Bst)
COc1cc2c(cc1NC(=O)CN1C(=O)NC3(CCc4ccccc43)C1=O)oc1ccccc12 (centres undefined)	HSD17B inh 25µM, HADH2 inh inconclusive
COc1ccc2[nH]c(C(=O)O)c(NS(=O)(=O)c3ccc(OC)c(OC)c3)c2c1	HSD17B inh inconclusive, HADH2 inh inconclusive (no result: PK Bst)
COC(=O)c1[nH]c2cc(OC)ccc2c1NC(=O)CN1CCOCC1	HSD17B inh inconclusive, A350 fluor 1.6e-08M, 4MU fluor 1.2e-08M
COc1cc2c(cc1NC(=O)CCCN1C(=O)CCC1=O)oc1ccccc12	A350 fluor 1.3e-08M, 4MU fluor 1.1e-08M
COc1ccc2[nH]c(C(=O)O)c(CCC(=O)O)c2c1	HSD17B inh 20µM, HADH2 inh 25µM
O=C(Nc1nnc(C2CC2)s1)c1cc(-c2ccccc2)nn1-c1ccccc1	none
N#Cc1nc(-c2ccco2)oc1NCCN1CCOCC1	HSD17B inh inconclusive, A350 fluor inconclusive, HADH2 inh inconclusive
